# Measured values reported in ChEMBL document CHEMBL5724796, “Tm Shift (DSF) assay results for EUbOPEN Chemogenomics Library” (2024).
# Residues, ends and D or L forms follow the SMILES beside them.
# Experiments:
# Settings in all cases: Compound concentration 20.0 uM
# [1] = biological target: Tyrosine-protein kinase ABL1 (Homo sapiens) (UniProt P00519)
# [2] = biological target: Bromodomain-containing protein 4 (Homo sapiens) (UniProt O60885)
# [3] = biological target: Cyclin-dependent kinase 2 (Homo sapiens) (UniProt P24941)
# [4] = biological target: Casein kinase I isoform delta (Homo sapiens) (UniProt P48730)
# Chain of Casein kinase I isoform delta (Homo sapiens) (P48730 whole entry, looked up, canonical isoform): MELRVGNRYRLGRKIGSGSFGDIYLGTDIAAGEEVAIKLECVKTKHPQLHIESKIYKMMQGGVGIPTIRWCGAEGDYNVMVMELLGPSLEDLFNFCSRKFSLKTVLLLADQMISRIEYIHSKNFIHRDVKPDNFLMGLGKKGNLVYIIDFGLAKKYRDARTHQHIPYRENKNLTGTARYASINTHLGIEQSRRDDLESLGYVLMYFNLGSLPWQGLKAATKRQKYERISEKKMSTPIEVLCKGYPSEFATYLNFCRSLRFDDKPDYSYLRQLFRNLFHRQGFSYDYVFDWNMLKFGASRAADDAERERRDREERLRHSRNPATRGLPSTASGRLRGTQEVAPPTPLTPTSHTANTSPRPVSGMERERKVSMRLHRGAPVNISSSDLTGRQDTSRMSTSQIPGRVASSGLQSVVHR
# [5] = biological target: Glycogen synthase kinase-3 beta (Homo sapiens) (UniProt P49841)
# Chain of Glycogen synthase kinase-3 beta (Homo sapiens) (P49841 whole entry, looked up): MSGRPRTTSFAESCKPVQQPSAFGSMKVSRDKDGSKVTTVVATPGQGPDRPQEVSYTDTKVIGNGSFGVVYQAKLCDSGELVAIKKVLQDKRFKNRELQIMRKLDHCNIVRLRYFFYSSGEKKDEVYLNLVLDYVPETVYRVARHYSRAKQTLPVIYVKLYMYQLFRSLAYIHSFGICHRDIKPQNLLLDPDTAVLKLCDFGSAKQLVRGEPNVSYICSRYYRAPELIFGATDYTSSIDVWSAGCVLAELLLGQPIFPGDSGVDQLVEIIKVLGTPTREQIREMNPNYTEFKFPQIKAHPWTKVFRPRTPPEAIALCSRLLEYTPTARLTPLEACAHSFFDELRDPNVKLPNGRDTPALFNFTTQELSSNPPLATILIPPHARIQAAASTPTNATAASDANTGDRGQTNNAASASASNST
# [6] = biological target: Mitogen-activated protein kinase 1 (Homo sapiens) (UniProt P28482)
# Chain of Mitogen-activated protein kinase 1 (Homo sapiens) (P28482 whole entry): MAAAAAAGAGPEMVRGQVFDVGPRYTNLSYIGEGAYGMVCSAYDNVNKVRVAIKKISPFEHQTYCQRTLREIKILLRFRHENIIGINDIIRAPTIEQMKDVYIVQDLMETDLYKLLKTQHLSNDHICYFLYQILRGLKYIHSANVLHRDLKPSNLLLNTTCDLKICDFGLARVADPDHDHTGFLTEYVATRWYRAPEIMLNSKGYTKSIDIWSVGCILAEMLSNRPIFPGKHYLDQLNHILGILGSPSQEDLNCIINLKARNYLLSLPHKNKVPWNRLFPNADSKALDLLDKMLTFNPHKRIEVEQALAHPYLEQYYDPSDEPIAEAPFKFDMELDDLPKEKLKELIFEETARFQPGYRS
# [7] = biological target: T1, Aurora kinase A (Homo sapiens) (UniProt O14965)
# T1 sequence (whole entry): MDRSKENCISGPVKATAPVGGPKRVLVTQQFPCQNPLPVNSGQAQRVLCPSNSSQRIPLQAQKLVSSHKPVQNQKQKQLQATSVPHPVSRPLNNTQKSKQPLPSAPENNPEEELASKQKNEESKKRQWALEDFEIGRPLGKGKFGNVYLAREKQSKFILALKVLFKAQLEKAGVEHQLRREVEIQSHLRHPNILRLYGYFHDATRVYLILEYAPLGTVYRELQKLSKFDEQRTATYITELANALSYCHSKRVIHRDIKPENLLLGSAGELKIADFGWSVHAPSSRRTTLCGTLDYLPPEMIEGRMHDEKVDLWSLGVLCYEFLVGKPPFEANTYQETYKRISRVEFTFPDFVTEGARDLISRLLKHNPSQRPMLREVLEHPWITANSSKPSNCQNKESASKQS
# [8] = biological target: T2, Transcription intermediary factor 1-alpha (Homo sapiens) (UniProt O15164)
# T2 sequence (whole entry): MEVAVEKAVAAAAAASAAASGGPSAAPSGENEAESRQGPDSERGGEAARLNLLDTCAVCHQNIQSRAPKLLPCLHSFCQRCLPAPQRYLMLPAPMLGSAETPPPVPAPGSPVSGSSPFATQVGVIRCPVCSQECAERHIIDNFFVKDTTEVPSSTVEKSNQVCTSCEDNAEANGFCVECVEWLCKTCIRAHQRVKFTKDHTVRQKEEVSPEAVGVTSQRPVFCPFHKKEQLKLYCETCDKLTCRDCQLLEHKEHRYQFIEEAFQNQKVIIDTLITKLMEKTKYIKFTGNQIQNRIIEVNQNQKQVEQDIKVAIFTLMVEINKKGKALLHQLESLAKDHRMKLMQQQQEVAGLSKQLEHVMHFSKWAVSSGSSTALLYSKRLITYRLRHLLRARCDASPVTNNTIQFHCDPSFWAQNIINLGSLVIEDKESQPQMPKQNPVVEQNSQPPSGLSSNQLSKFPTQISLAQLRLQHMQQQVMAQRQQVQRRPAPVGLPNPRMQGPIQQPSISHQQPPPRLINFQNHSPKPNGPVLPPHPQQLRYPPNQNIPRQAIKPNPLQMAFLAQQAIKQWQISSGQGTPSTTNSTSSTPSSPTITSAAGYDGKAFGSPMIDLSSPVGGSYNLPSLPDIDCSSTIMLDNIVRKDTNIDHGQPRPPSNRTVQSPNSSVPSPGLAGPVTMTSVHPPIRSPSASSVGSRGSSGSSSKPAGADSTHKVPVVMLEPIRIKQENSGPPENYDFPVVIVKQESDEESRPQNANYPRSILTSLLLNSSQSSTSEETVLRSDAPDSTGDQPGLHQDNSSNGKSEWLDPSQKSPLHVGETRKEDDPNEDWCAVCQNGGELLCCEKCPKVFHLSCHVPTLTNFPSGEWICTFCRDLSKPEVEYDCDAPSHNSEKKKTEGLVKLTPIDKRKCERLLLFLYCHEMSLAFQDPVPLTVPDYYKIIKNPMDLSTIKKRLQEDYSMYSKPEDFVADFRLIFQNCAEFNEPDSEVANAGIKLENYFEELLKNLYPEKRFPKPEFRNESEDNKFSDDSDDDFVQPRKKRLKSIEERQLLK
# Chain of Tyrosine-protein kinase ABL1 (Homo sapiens) (P00519 whole entry): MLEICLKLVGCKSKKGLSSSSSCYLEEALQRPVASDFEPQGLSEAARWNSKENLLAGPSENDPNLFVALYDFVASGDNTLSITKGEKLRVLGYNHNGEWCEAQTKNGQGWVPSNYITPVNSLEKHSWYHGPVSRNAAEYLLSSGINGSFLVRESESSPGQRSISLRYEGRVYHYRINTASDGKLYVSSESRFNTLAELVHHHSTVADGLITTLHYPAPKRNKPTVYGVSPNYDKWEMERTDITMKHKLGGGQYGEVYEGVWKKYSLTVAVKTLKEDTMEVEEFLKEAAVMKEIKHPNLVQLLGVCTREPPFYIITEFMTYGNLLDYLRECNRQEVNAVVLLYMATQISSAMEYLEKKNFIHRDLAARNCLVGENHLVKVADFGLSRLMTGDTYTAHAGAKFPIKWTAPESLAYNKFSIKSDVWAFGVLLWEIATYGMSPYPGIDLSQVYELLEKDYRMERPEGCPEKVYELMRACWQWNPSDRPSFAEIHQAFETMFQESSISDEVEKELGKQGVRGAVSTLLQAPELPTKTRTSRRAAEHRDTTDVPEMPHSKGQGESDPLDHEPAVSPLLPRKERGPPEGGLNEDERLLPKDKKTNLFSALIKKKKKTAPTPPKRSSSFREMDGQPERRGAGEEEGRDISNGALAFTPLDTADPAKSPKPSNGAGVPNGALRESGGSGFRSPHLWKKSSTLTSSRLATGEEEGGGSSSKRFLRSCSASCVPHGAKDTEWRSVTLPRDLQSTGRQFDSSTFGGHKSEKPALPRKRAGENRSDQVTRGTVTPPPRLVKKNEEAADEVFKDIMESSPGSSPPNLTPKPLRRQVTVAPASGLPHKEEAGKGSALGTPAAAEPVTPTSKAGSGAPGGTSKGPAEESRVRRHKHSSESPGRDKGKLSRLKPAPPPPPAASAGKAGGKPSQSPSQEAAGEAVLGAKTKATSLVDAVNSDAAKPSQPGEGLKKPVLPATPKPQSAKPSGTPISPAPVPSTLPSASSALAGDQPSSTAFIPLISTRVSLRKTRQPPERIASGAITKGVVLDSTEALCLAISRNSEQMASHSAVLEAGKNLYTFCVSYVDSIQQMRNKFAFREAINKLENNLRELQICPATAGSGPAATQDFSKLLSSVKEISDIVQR
Compound,ΔTm [1] [°C],ΔTm [2] [°C],ΔTm [3] [°C],ΔTm [4] [°C],ΔTm [5] [°C],ΔTm [6] [°C],ΔTm [7] [°C],ΔTm [8] [°C]
CS(=O)(=O)n1cc2c(n1)CN([C@H]1CO[C@H](c3cc(F)ccc3F)[C@@H](N)C1)C2,0.01,1.23,0.1,-0.33,-0.84,0.32,-2.29,-0.65
O=C(O)[C@@H]1CCCN(C(=O)n2cnc(-c3ccc(-c4cnc(N5CCOCC5)nc4)cc3)n2)[C@H]1c1ccccc1,0.15,-1.06,-1.79,1.27,-3.37,0.69,-5.07,0
C[C@H](NC(=O)c1cn(C2(C#N)CC2)cn1)C(=O)Nc1nc(-c2cccc(-c3ccn(C)n3)c2)cs1,0.58,-1.99,0.19,0.61,-0.01,-0.23,1.33,-0.79
CCc1c(C#N)c(S[C@@H](C(N)=O)c2ccccc2)nc(N(C)C)c1C#N,0.6,-2.37,0.24,-0.69,0.35,0.45,-2.54,0.58
CCOc1ccc(Cc2cc([C@@H]3O[C@H](CO)[C@@H](O)[C@H](O)[C@H]3O)ccc2Cl)cc1,0.64,-1.76,-0.13,-0.16,-0.82,0.08,-2.13,-0.07
CC(C)c1ccc(C(=O)N=C(N)N)cc1S(C)(=O)=O,0.77,-2.81,0.03,-0.25,-0.76,0.04,-2.37,-0.41
O=C(O)C1=CCCN(CCON=C(c2ccccc2)c2ccccc2)C1,0.08,-0.61,0.73,-0.14,0,0.02,-1.31,1.41
Cc1ncsc1-c1ccc(CNC(=O)[C@@H]2C[C@@H](O)CN2C(=O)[C@@H](NC(=O)COCC(C)(COCCOCCOCCNC(=O)C[C@@H]2N=C(c3ccc(Cl)cc3)c3c(sc(C)c3C)-n3c(C)nnc32)COCCOCCOCCNC(=O)C[C@@H]2N=C(c3ccc(Cl)cc3)c3c(sc(C)c3C)-n3c(C)nnc32)C(C)(C)C)cc1,-0.19,0,-4.95,-6.12,-4.05,-12,-4.07,-6.48
Oc1nc(-c2ccc(C(F)(F)F)cc2)nc2c1CSCC2,0.58,-2.75,0.01,-0.13,0.44,0.11,-2.41,-0.56
COc1nc(Nc2cc(S(C)(=O)=O)ccc2N[C@@H](c2cccc3c2OC(F)(F)O3)c2ncccc2Cl)nc(N2CCNCC2)n1,-0.96,-4.95,-3.51,-0.34,0,0,-5.82,0.37
COC[C@H](NC(=O)c1ccn(S(C)(=O)=O)c1)C(=O)Nc1nc(-c2cccc(-c3ccn(C)n3)c2)cs1,0.67,-0.81,0.17,0.35,-3.25,0.35,-2.2,-1.12
CCCc1nc(C)c2c(C)nc3ccc(OC)nc3n12,1.04,-3.02,-0.07,2.7,1.39,0.58,-1.87,0.69
CC(C)c1c(-c2cnn(C(C)(C)C)c2)[nH]c2c(C#N)cnn2c1=O,0.32,-1.11,0.15,-0.24,0.53,0.3,-0.18,0.36
C[C@H]1CO[C@@H]2Cn3cc(C(=O)NCc4ccc(F)cc4F)c(=O)c(O)c3C(=O)N12,0.13,-2.15,0.09,-0.04,-0.88,0.4,-0.95,0.47
COc1ncc(C)c(-c2ccc3c(c2)[nH]c(=O)c2cnn([C@H]4CCOC4)c23)c1C,1.31,-3.36,-0.21,-0.26,0.55,-0.06,-2.59,-0.98
Cc1ccc2[nH]c3c(c2c1)CCCC3C(N)=O (configuration not stated),0.45,-2.26,0.06,-0.29,-0.37,0.52,-2.14,-1.11
CC[C@H](C)[C@H](NC(C)=O)C(=O)N[C@@H](CCC(=O)O)C(=O)N[C@H](C(=O)N[C@H](C=O)CC(=O)O)[C@@H](C)O (Ac-IETD-aldehyde),0.22,-2.51,-0.65,0.05,-1.72,-0.3,-1.5,-1.13
Cc1nnn(C)c1-c1cnc2c3cc4cnn(C)c4cc3n([C@H](c3ccccc3)C3CCOCC3)c2c1,0.34,22.9,-0.73,0.09,-1.29,0.17,-2.95,0.06
CC(C)(C)C1CCN(C(=O)n2ncc(C(O)(c3ccccc3)c3ccccc3)n2)CC1,-2.72,-5.41,-2.83,0.67,-5.44,0.52,-4.85,-0.34
O=C1C(=O)N(Cc2ccccc2)c2ccc(S(=O)(=O)N3CCC[C@H]3COc3ccc(C(F)(F)F)cc3)cc21,-0.46,-4.2,-0.42,0.54,-0.32,-0.63,-1.82,-1.21
C[C@H](CN[C@@H](C(=O)Nc1ccc(-c2cnn(C)c2)cn1)c1ccccc1)c1ccc(C#N)cc1,-0.21,-5.89,-3.07,1.03,-2.94,-4.97,-1.84,-1.37
COc1ccc(Cc2nc(O)c3c(C)nc([C@@H](CCCc4ccccc4)[C@@H](C)O)n3n2)cc1OC,-0.12,-2.72,0,-0.14,1.15,0.16,-1.36,-0.56

Compound,ΔTm [1] [°C],ΔTm [2] [°C],ΔTm [3] [°C],ΔTm [4] [°C],ΔTm [5] [°C],ΔTm [6] [°C],ΔTm [7] [°C],ΔTm [8] [°C]
CCc1ccccc1NC(=O)CSC(=O)NNC(=O)[C@H](Cc1c[nH]c2ccccc12)NC(=O)OC(C)(C)C,1.95,-0.97,-0.07,0.05,4.75,-10.2,3.62,5.76
CCOc1ccc(S(=O)(=O)Nc2ccc(Cl)cc2C#Cc2cnc(C(=O)O)cc2OC)c2ncccc12,0.04,-2.23,-0.26,-7.02,-2.42,-0.03,-2.9,0.7
O=C(c1cc(Cc2n[nH]c(=O)c3ccccc23)ccc1F)N1CCn2nc(C(F)(F)F)nc2C1,0.72,-2.42,0.1,-0.28,-0.21,0.61,-2.34,-0.51
CCCCCCCCCCCCC/C=C/[C@@H](O)[C@H](CO)NC(=O)CCl,0.07,-0.55,-0.22,2.15,-0.08,1.33,0.17,-0.39
CCCCCCCCCCCCCCCCNNC(=O)c1cccs1,0.05,-1.37,-0.3,0.26,-1.02,0.48,-0.52,-0.93
CCS(=O)(=O)Cc1cnc(Oc2ccc(F)cc2F)c(-c2cc(C)c3c(=O)[nH]ccn23)c1,0.69,14.7,0.81,-0.35,1.96,0.23,-0.65,0.45
CCC[C@H]1CNCc2c1[nH]c(=O)c(C#N)c2N1CCC2(CC1)CC2,0.01,-1.65,-0.06,0.15,-0.31,-0.08,-0.93,-1.34
O=c1[nH][nH]c(=O)c2cc(OCc3ccccc3F)ccc12,3.37,-1.6,0.72,-6.69,1.24,-14.6,-0.33,0
COc1cc2c(cc1-c1c(C)noc1C)[nH]c1nc(C)nc(-c3ccnc4ccccc34)c12,0.56,11.5,-0.3,-0.15,0.97,0.15,-2.62,-0.1
Cc1cc(/N=N/c2ccc3c(c2)CCC(=O)N3)c(N)cc1O,2.28,-0.4,-0.28,0.68,-0.3,0.09,-0.6,-0.66
COc1cc(Cl)ccc1C1=CN(c2ccc(-c3ccccc3OC)cc2)C2=NCCCN12,0.67,-3.63,-0.6,-0.21,-0.51,-0.14,-2.63,-1.41
COC(=O)c1ccc(CN2CCC(O)(Cn3cnc4c(-c5ccc(CN)cc5)n(C)nc4c3=O)CC2)c(Cl)c1,0.48,-3.34,-0.1,-0.28,-0.1,0.15,-1.56,2.14
CC/C(=C(/c1ccc(/C=C/C(=O)O)cc1)c1ccc2[nH]ncc2c1)c1ccc(F)cc1Cl,-5.16,-0.16,-3.66,-4.37,3.37,0,1.69,0
CCC[C@@H]1CNCc2c1[nH]c(=O)c(C#N)c2N1CCC2(CC1)CC2,0.32,-1.86,0.24,0.29,0.07,-0.21,-0.58,-0.85
O=C1c2ccccc2C(=O)c2oc(-c3ccc(F)cc3)nc21,0.01,-1.84,-0.07,-0.12,-0.33,0.17,-2.4,-0.61
Cc1cc(S(C)(=O)=O)c(S(C)(=O)=O)cc1C(=O)NC(=N)N,0.73,-0.31,0.23,-0.54,0.15,0.12,-1.63,0.34
CC(=O)N[C@@H](CC(C)C)C(=O)N[C@@H](CCC(=O)O)C(=O)N[C@@H](Cc1cnc[nH]1)C(=O)N[C@H](C=O)CC(=O)O (Ac-LEHD-aldehyde),0.07,-2.66,0.05,0.09,-0.79,-0.4,-1.34,-0.81
Cc1cc(OCc2nnc(SC3CCCC3)n2-c2cccnc2)ccc1-c1ccc(S(C)(=O)=O)cc1,-1.4,-2.52,0.2,-0.2,-4.14,0,-1.26,0.18
C[C@@H](Nc1nc2c(cnn2C2CCCC2)c(=O)[nH]1)C(=O)N1CC[C@H](F)C1,0.58,-2.88,0.63,-0.33,1.37,0.07,-2,0.97
CC[C@H](C)[C@H](NC(=O)[C@H](CCC(=O)O)NC(=O)[C@@H](NC(C)=O)C(C)C)C(=O)N[C@H](C=O)CC(=O)O (Ac-VEID-aldehyde),-0.05,-2.59,-0.23,-0.08,-0.35,-0.47,-1.47,-0.43
CC(C)c1cc(C(=O)N2CC[C@@H](NC(=O)C3CC3)C2)[nH]n1,0.79,-3.2,0.06,-0.08,-0.75,0.08,-2.47,1.07
CNCC[C@@H](Oc1ccccc1C)c1ccccc1,0.14,-2.85,0.13,-0.25,-0.38,0.18,-1.68,0.48
